About 79,000 compounds went through this panel and 15% of them were active in at least one assay; those are over-represented in the sample as a whole. Values without a mark were called inactive. Calls of active or inactive are those of the source. Rule as the data show it: active = growth inhibition above about 70%; inactive = the rest.
Assays:
[1] = NCI Yeast Anticancer Drug Screen. Data for the rad50 strain (AID 155);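 also: 0% = growth of vehicle-only cultures of the same strain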; details: S. cerevisiae rad50 strain growth inhibition; at 50.0 µM; hits give high values
In short: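 Cells are treated with compound, grown, and their growth is then scored against vehicle-only cultures of the same repair-deficient yeast strain.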

[2] = NCI Yeast Anticancer Drug Screen. Data for the mec2-1 strain (AID 157); details: S. cerevisiae mec2-1 strain, at 50.0 µM, hits give high values
In short: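 Each compound was tested on mec2-1 yeast, a strain altered in DNA damage repair or cell cycle control. Growth inhibition is reported relative to vehicle.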

[3] = NCI Yeast Anticancer Drug Screen. Data for the sgs1 mgt1 strain (AID 161);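 also: 0% = growth of cultures given vehicle only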; details: S. cerevisiae sgs1 mgt1 strain, at 50.0 µM, hits give high values
In short: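 Inhibition of yeast growth, normalised to vehicle-treated controls, is reported for a strain bearing genetic alterations in DNA damage repair.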

[4] = NCI Yeast Anticancer Drug Screen. Data for the cln2 rad14 strain (AID 165);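 also: 0% = growth equal to vehicle treated cultures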; details: S. cerevisiae cln2 rad14 strain, at 50.0 µM, hits give high values
In short: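 Test compounds were added to cln2 rad14 yeast cultures; inhibition of growth was then determined by comparison with vehicle treatment.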

[5] = NCI Yeast Anticancer Drug Screen. Data for the bub3 strain (AID 167); details: S. cerevisiae bub3 mutant strain, at 50.0 µM, hits give high values
In short: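 Part of a panel of yeast mutants defective in DNA damage repair or cell cycle regulation. Each strain is grown with compound, and inhibition is calculated relative to solvent-treated cultures.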

[6] = NCI Yeast Anticancer Drug Screen. Data for the mlh1 rad18 strain (AID 175); details: S. cerevisiae mlh1 rad18 strain growth inhibition; at 50.0 µM; hits give high values
In short: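 Inhibition values reflect reduced growth of mutant yeast versus vehicle-treated controls following compound exposure; the mutations affect DNA damage repair.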

| Structure (SMILES) | growth inhibition [1] | growth inhibition [2] | growth inhibition [3] [%] | growth inhibition [4] [%] | growth inhibition [5] [%] | growth inhibition [6] |
| --- | --- | --- | --- | --- | --- | --- |
| CN(C)c1nc2ccc(Cl)cc2c(=O)[nH]1 | 6.25% | 4.55% | -14 | 3.55 | -17.9 | 3.9% |
| Cc1ccc(C2(O)c3ccccc3N=NN2C)cc1 (stereo not given) | 2.6% | 0.5% | 4 | -16.8 | 14 | 9.75% |
| C#CCN(Cc1ccc2nc(-c3ccccc3)c(N)nc2c1)c1cc(OC)c(OC)c(OC)c1 | -0.75% | 5.25% | 31.8 | 16.1 | 14.7 | 30.1% |
| CCc1sc(N)nc1-c1ccccc1 | -3.15% | -23.9% | 7.05 | -1.65 | 4 | -8.75% |
| O=C(Oc1ccc(C(=O)c2ccc(C(=O)c3ccc(OC(=O)c4cccc(Br)c4)cc3)cc2)cc1)c1cccc(Br)c1 | 11.2% | 7.15% | -10.7 | -2.35 | 2.65 | 2.15% |
| Cc1cc(C)c(C(C)(C)O)c(C)c1 | 8.45% | 0% | 3.9 | 22.4 | -1.65 | 1.1% |
| Oc1ccc(Cl)c(O)c1 | 30.1% | -0.55% | -3.65 | 0.9 | -6 | 21.7% |
| CCN(CC)CCC(=O)O | -13.4% | -19.4% | -7 | 5.95 | -10.7 | -5.2% |
| COc1ccc(CC2c3cc(OC)c(OC)cc3C=CN2C)cc1OC (stereo not given) | 20.8% | 4.55% | 24.1 | 14.9 | 35.6 | 2.3% |
| O=C(COCC(=O)N/N=C/c1ccc(O)cc1)N/N=C/c1ccc(O)cc1 | -10.4% | 22.2% | 31.8 | -11.9 | 18.1 | 26.3% |
| Cc1ccc(S(=O)(=O)Oc2ccccc2C(=O)O)cc1 | -7.9% | -14.7% | -12.3 | -55.3 | 14.4 | -13.5% |
| CCCCC(c1nc2c(c3c1CCCC3)CCCC2)C(O)(C(F)(F)F)C(F)(F)F (stereo not given) | 13.1% | 7% | 10.2 | -4.15 | -2.1 | 16.4% |
| Cc1cc2c(cc1C)OC(=O)CC2 | 14.3% | 6.15% | -1.2 | -11.9 | 7.45 | 3.65% |
| COC(=O)C(=O)C(C(=O)C=C(C)C)C(=O)C(=O)Nc1cccc(C(C)=O)c1 (stereo not given) | -18.4% | -8.25% | -14.7 | 16.4 | -13.2 | -26.2% |
| CC1C2CC(CC2O)C1(C)C (stereo not given) | 11.3% | 16.6% | 18.1 | 24.4 | 6.3 | 15.9% |
| CC(C)(C)/C(CC(=O)CCC(=O)Nc1ccc(Cl)cc1)=N\NC(N)=S | 11.7% | -6.75% | 19.1 | 9.75 | 1.65 | 20.8% |
| CC1C(=O)OC2C1CCC1(C)C=CC(=O)C(C)C21 (stereo not given) | 10.7% | 4.95% | 1.15 | -23.2 | 1.85 | 14.8% |
| CCSc1sc(=Nc2ccc(N=c3sc(C)c(SC)s3)cc2)sc1-c1ccc(C)cc1 | -33.6% | -0.75% | -11.2 | -39.1 | 2.25 | -5.2% |
| O=C1CSC=NN1c1ccccc1 | -12.8% | -6.75% | -14.9 | -9.75 | 5.75 | 3.9% |
| O=Cc1ccc(-c2cccc([N+](=O)[O-])c2)s1 | 4.9% | 6.1% | -14.1 | 19.9 | 6.1 | 1.85% |

| Structure (SMILES) | growth inhibition [1] | growth inhibition [2] | growth inhibition [3] [%] | growth inhibition [4] [%] | growth inhibition [5] [%] | growth inhibition [6] |
| --- | --- | --- | --- | --- | --- | --- |
| CC1c2c(cc(=O)n(C)c2O)C(=O)N1Cc1ccccc1 (stereo not given) | 2% | 5.75% | 8.7 | -2.6 | 2.45 | -9.4% |
| CCC(C)n1c(C)nc2cc(C(F)(F)F)cc(N)c21 (stereo not given) | 20.7% | 18.4% | 8.4 | -31.2 | 11.6 | 15.2% |
| COc1c(OC)c(C2(O)C(=O)N(C)c3ccccc32)c2c(c1C1(O)C(=O)N(C)c3ccccc31)OCO2 (stereo not given) | 4.25% | 1.7% | -14.9 | 1.2 | 3.05 | 22.9% |
| O=C(CCCCC(=O)NC1c2ccccc2Oc2ccccc21)NC1c2ccccc2Oc2ccccc21 | 35.2% | 12.1% | 31 | 32 | 9.25 | 31.4% |
| CCCCN1C(=O)C(CC(=O)OCC)SC1=S (stereo not given) | -8.35% | -28.7% | -19.9 | -7.8 | -18.2 | -14.3% |
| C(=C/c1ccccc1)/CNCCNC/C=C/c1ccccc1 | 46.1% | 22.6% | 40.8 | 35 | 35.3 | 47.5% |
| CCCCc1ccc(Nc2nc(OC)c3ncn(C4CC(O)C(CO)O4)c3n2)cc1 (stereo not given) | 88.1% (active) | 90.2% (active) | 67.2 | 57.8 | 69.5 | 86.8% (active) |
| COc1ccc2oc(=O)c(-c3csc(-c4ccccc4)n3)cc2c1 | 13.6% | 5.85% | -5.5 | 1.25 | -24.4 | -45.2% |
| C(/C=C/c1csnn1)=C\c1ccccc1 | 8.9% | 8.85% | -4.2 | 15.8 | 2.35 | 0.5% |
| COc1cc2nccnc2cc1OC | 10.1% | 7.05% | 3.35 | -7.45 | 6.55 | 21.2% |
| O=C1C(=C(c2ccccc2)N2CCCCC2)C(=O)c2ccccc21 | 14.9% | -3.6% | 15.1 | -7.75 | 19.3 | 3.2% |
| COc1c(Cl)cc([N+](=O)[O-])cc1C(=O)O | 6.4% | 25.9% | -3.55 | -15.7 | 15.6 | 16.9% |
| COC(=O)C1OC(O[C@H]2CC[C@]3(C)[C@H]4CC=C5[C@@H]6CC(C)(C)CC[C@]6(C(=O)OC6OCC(O)C(O)C6OC6OC(C)C(OC7OCC(OC8OCC(O)C(O)C8O)C(O)C7O)C(O)C6O)[C@H](O)C[C@@]5(C)[C@]4(C)CC[C@H]3C2(C)C)C(O)C(O)C1O (stereo not given in full) | 26.3% | 17% | 10.3 | 11.9 | 42.6 | 32.2% |
| CNC(=O)CN(CC(=O)NC)C(=O)NC | 9.95% | 7.3% | -18 | -3.65 | -2.35 | 1.55% |
| Cc1ccc(N=Nc2cc(C)c(N)cc2N)c(S(=O)(=O)O)c1 | -33.3% | -5.35% | -16.4 | -38.5 | 3.45 | -24.5% |
| Cc1ncc([N+](=O)[O-])n1CCCl | -1.8% | 12.2% | 3.35 | -27.2 | -0.15 | -4.35% |
| COC(=O)c1cc(C)ccc1/C=C1\Cc2c(C)cc(C)cc2C1=O | -12.2% | -25.8% | -6.85 | -30.6 | -46.1 | -39.6% |
| CCCCCC(=O)c1ccc2[nH]c3c(C)cc([N+](=O)[O-])c(C)c3c2c1 | 3.65% | -35.6% | -34.6 | -2.8 | -17.2 | -10.3% |
| COc1ccc(C2=NC(=O)OC2(C)C)cc1 | -6.95% | -20.2% | -5.7 | -11 | -8.6 | -10.2% |
| Cc1ccccc1C(C#N)/C(=N/NC(N)=S)C(=O)Nc1c(C)cccc1C (stereo not given) | -36.5% | -27.7% | 2.5 | -12.4 | -17.2 | -31.1% |
